High-throughput results as filed in PubChem.
Shown are actives, neighbours in structure and some others; about 8% of the full set was active somewhere.
HT1080NT lethal = kills 2HG-producing HT-1080-NT fibrosarcoma cells; hit rate 1.6% among 360,000; HT-1080-NT fibrosarcoma viability, CellTiter-Glo ATP luminescence, 48 h; Potency, µM (titrated, usually from 46.1 µM), for inactives: top-dose activity, negative = less viability, most hits filed as cytotoxic; AID 686970;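 also: NT is the 2HG producing partner of a matched IDH1 knockdown line; 0% = DMSO-treated cells and -100% = media-only wells without cells; nearly all actives have a fitted effect of over 55% in size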
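HT-1080-NT; 750 cells/well; 5% FBS RPMI; 48 h compound, 37 degrees C; CellTiter-Glo luminescence; curve fitting and curve-class assignment.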
KB-3-1 cytotox = kills parental KB-3-1 adenocarcinoma cells; KB-3-1 viability, CellTiter-Glo ATP luminescence, 72 h; hit rate 1.4% among 400,000; Potency, µM (top dose mostly 46.1 µM), actives largely listed as cytotoxic; also: % is scaled to controls: 0 for no effect and ±100 for the full control effect; nearly all actives have a fitted effect of over 60% in size
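Luminescent ATP read-out (CellTiter-Glo) measures survival of drug-naive KB-3-1 cells after 72 h compound exposure at 37 °C. Titration series was screened from lowest to highest concentration, with DMSO vehicle plates as background controls.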
MCF10A rerep = induces DNA re-replication in MCF 10a normal breast cells | MCF 10A DNA re-replication, Hoechst nuclear intensity, 48 h | Potency, µM (doses to about 46.1 µM), inactives show top-dose activity, positive = re-replication, usual class: activators | hit rate 2.9% among 350,000 | AID 624296; also: % of control where 0% means no effect; nearly all actives have a fitted effect of over 50% in size
SW480 rerep = DNA re-replication induction in SW480 cells; SW480 DNA re-replication, Hoechst DNA content imaging, 48 h; AID 624297; hit rate 1.8% among 340,000; Potency, µM (titrated, usually from 46.1 µM), inactives show at the highest dose re-replication activation, hits mostly activators; also: % of control where 0% means no effect; nearly all actives have a fitted effect of over 55% in size
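Image-based DNA-content assay: after two days of treatment, nuclei were labelled with the DNA dye Hoechst and imaged, and hits were compounds raising the count of nuclei showing high fluorescence intensity.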
HT1080 IDH1KD tx = HT-1080 IDH1 knockdown cell toxicity (counter line); HT-1080 IDH1 knockdown viability, ATP luminescence, 48 h; Potency, µM (doses to about 46.1 µM), inactives show top-dose activity, negative = toxicity, usual class: cytotoxic; hit rate 2% among 360,000; AID 686971;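 also: 0% = DMSO wells and -100% = cell-free medium wells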
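Cytotoxicity counter-line: IDH1KD HT-1080, 48 h, CellTiter-Glo. Curves classed by r2, magnitude and activity.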
KB-V1 cytotox = KB-V1 MDR subline cytotoxicity; KB-V1 MDR cells viability, CellTiter-Glo, 72 h; Potency, µM (titrated, usually from 46.1 µM), most hits filed as cytotoxic; hit rate 3.4% among 400,000; AID 1347076; also: % is scaled to controls: 0 for no effect and ±100 for the full control effect; nearly all actives have a fitted effect of over 60% in size
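Cytotoxicity via CellTiter-Glo luminescence after 72 h compound exposure at 37 degrees C. Cells: drug-selected KB-V1 line, DMEM phenol-red free plus 10% FBS. Compounds tested at multiple concentrations; normalized data fitted to concentration-effect curves.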
Numbers without * were called inactive; i = inactive; u = inconclusive; x = no result shown. Calls follow the shape of the dose curve; as a rule, active = well fitted curve in the direction sought with a large enough effect; inconclusive = small, poorly fitted or top-dose-only effect, or another doubt; inactive = no such curve, though single readings can be large; an effect the other way counts as inactive or inconclusive. Potency is read from the fitted curve at half-maximal effect.

SMILES | HT1080NT lethal | KB-3-1 cytotox | MCF10A rerep | SW480 rerep | HT1080 IDH1KD tx | KB-V1 cytotox
O=C(NCCc1cccs1)C1CC(c2c(Cl)cccc2Cl)=NO1 (stereo unspecified) | 16.4% | i | 1.2% | 11.8% | -3.6% | i
CCN([C@H](CO)CC(C)C)S(=O)(=O)c1ccccc1 | -0.7% | i | 8.6% | -31.7% | 7.2% | i
CN1CCC=C(C(=O)N2c3ccccc3Sc3ccc(Cl)cc32)C1 | u | u | 12.8% | -6.1% | 16.4µM* | i
CC1(C(=O)Nc2ccc(F)c(Cl)c2)Cc2c(-c3ccc(C(N)=O)cc3)ccnc2O1 (stereo unspecified) | u | i | x | x | 20.6µM* | u
O=C(NCC(=O)N(c1cccnc1)C(C(=O)NC1CCCCC1)c1ccccc1)c1ccco1 (stereo unspecified) | 13.5% | i | u | 3.1% | 6.5% | i
CCCC1=NN2C(=N)/C(=C\c3cc(C)n(-c4cccc(C)c4)c3C)C(=O)N=C2S1 | -0.5% | i | u | -3.3% | -14.4% | i
Cc1[nH]ccc(=O)c1Oc1ncc(C(F)(F)F)cc1Cl | 8.5% | i | -7.5% | -21.8% | 19.4% | i
O=C(NCCOc1ccccc1F)c1cccc(S(=O)(=O)N2CCN(c3ccccc3)CC2)c1 | -2.9% | i | -0.3% | u | -2.3% | 13µM*
COc1ccc(Nc2nc3c(S(=O)(=O)c4ccccc4)nnn3c3ccc(Cl)cc23)c(OC)c1 | x | i | x | x | x | u
C[C@@H]1C[C@H]2[C@@H]3C[C@H](F)C4=CC(=O)C=C[C@]4(C)[C@@]3(F)[C@@H](O)C[C@]2(C)[C@@]1(O)C(=O)CO | u | i | 7.0% | -5.2% | u | i
CC1=C/C(=N\OS(=O)(=O)c2ccccc2)C(C)=CC1=O | 4.61µM* | 13µM* | 3.98µM* | 4.11µM* | 9.2µM* | 5.8µM*
COc1ccc(OC)c(CN2CCN(C(=O)c3cccc(S(=O)(=O)Nc4ccc(F)cc4)c3)CC2)c1 | 0.9% | u | 5.9% | -3.5% | -6.7% | 14.6µM*
O=C1CCCC2=C1C(c1ccsc1)CC(=O)N2c1nnc(SCc2ccccc2)s1 (stereo unspecified) | -5.3% | i | -2.0% | -2.5% | -4.6% | i
Cc1ccc(C)c(S(=O)(=O)N2CCN(C(=O)Cc3c(F)cccc3Cl)CC2)c1 | 6.7% | i | 23.0% | -0.4% | 8.2% | 7.31µM*
Cc1nn2c(-c3cccc(NC(=O)CSc4nc5ccccc5o4)c3)nnc2c2ccccc12 | -23.2% | i | 10µM* | -6.8% | -23.2% | u
Clc1ccc(N2N=C(c3cccs3)CC2c2ccco2)cc1 (stereo unspecified) | 0.6% | i | 4.61µM* | u | -7.6% | i
CCCCCCCn1c2c(c(=N)c3c1CCC3)CCCC2 | 9.2µM* | 0.581µM* | u | -0.1% | 7.31µM* | u
CNC(=O)CSc1nc(N)c2c3c(sc2n1)CCC3 | 11.5% | i | u | -13.7% | -23.1% | 20.6µM*
CCCc1cc(NCCOCCO)n2c(nc3ccccc32)c1C#N | -7.9% | i | x | x | -7.1% | i
COc1ccc(-c2noc(CCCCC(=O)N3CCN(c4cc(C)ccc4C)CC3)n2)cc1 | -21.9% | u | 16.3% | -12.2% | -29.3% | u
CN(C=O)c1cc([N+](=O)[O-])ccc1OCc1ccccc1 | 20.1% | i | u | -0.9% | 23.5% | 18.4µM*
O=[N+]([O-])c1ccc(OCc2nnc(-c3ccccc3)o2)cc1 | 1.0% | i | -0.8% | -0.3% | -5.5% | i
CCC/C(O)=C1\C(=O)CC(c2ccccc2)CC1=NCCc1c(C)[nH]c2ccccc12 (stereo unspecified) | 8.0% | i | 2.2% | 3.1% | -8.5% | i
COc1ccc(C(NC(=O)C2CCN(CCOc3ccc(Cl)cc3Cl)CC2)c2ccccn2)cc1 (stereo unspecified) | 23.1µM* | i | x | x | 20.6µM* | i
COc1ccc(Cl)cc1NS(=O)(=O)c1ccc(S(=O)(=O)N2CCCC2)cc1 | -28.6% | i | -9.5% | 7.7% | -23.9% | i
SMILES | HT1080NT lethal | KB-3-1 cytotox | MCF10A rerep | SW480 rerep | HT1080 IDH1KD tx | KB-V1 cytotox
O=C(CSc1ccccc1C(=O)O)c1ccc([N+](=O)[O-])cc1 | 1.4% | i | -0.7% | -1.4% | -5.4% | i
CCOc1ccccc1NC(=O)CCSc1nc2n[nH]c(C)c2c(=N)n1-c1ccccc1Cl | u | i | 13µM* | u | u | u
COc1ccc(OC)c(-c2csc(NC(=O)c3ccc(F)cc3)n2)c1 | u | u | 6.51µM* | u | u | i
COc1ccc(CNC(=O)Cc2ccc(NC(=O)C3=C(C)OCCS3)cc2)cc1 | u | 1.03µM* | 8.2µM* | u | 5.8µM* | 14.6µM*
Cc1cc(N2CCN(S(=O)(=O)c3ccccc3)CC2)c2ccccc2n1 | u | i | 3.66µM* | u | u | u
COC(=O)N/N=C/c1ccc(-c2ccccc2Cl)o1 | -18.8% | u | 0.5% | -6.8% | -11.1% | 6.51µM*
CCC(=O)N(C(=O)CC)N1CCN(c2ccncc2S(=O)(=O)N2CCCCC2)CC1 | 3.1% | 0.0291µM* | 4.7% | 0.5% | -1.0% | i
Cc1ccc(OC(=O)CCC(=O)NC(C)c2ccccc2)cc1 (stereo unspecified) | 8.7% | i | -1.2% | u | 12.6% | i
CCC(=O)N1CCN(c2ccccc2NC(=O)COc2cc(C)ccc2C(C)C)CC1 | u | u | -4.4% | 0.7% | u | u
CCOc1ccccc1NC(=O)CSc1nnnn1-c1ccc(C(=O)OC)cc1 | 14.2% | i | 12.5% | 0.0% | -4.1% | i
CCOc1ccc2[nH]c(C(=O)N/N=C/c3ccc(OC)cc3)cc2c1 | 0.92µM* | 1.46µM* | u | 1.16µM* | 1.3µM* | u
COc1ccc(C2CC(c3cccs3)=NN2C(=O)CSc2nc3ccccc3s2)cc1 (stereo unspecified) | -0.4% | i | 33.1% | 15.8% | 1.4% | i
Cc1ccc(-n2c(C)c3c(C)nnc(C)c3c2C)cc1N | -0.1% | i | 0.1% | -1.8% | 1.8% | i
CNC(=S)N=Nc1c(O)[nH]c2ccccc12 | 0.8% | i | 11.3% | 10.8% | -1.0% | u
Nc1ccccc1SSc1ccccc1N | u | i | 15.5% | 5.9% | 23.1µM* | i
CCOC(=O)c1sc(N/N=C/c2ccc(N(C)C)cc2)nc1C | -0.6% | u | u | u | 11.3% | i
COc1cc2c(cc1OC)C(C1C(=O)CCCC1=O)N(C(=O)CCl)CC2 (stereo unspecified) | 3.4% | i | 8.8% | -8.4% | 0.4% | i
Cc1nc2c3cc(F)ccc3n(Cc3ccccc3)c2s1 | u | 16.4µM* | 19.4% | u | u | u
Fc1ccc(Nc2nc3ccccc3n3cnnc23)c(F)c1 | x | i | x | x | x | i
